FLuc counter: inhibits or activates purified firefly luciferase, miR-21 counter-screen. purified FLuc, Km substrates, luminescence inhibition. P08659. hit rate 6.9% among 360,000. Potency, µM (top dose mostly 57.5 µM), hits mostly inhibitors; note: nearly all actives have a fitted effect of over 55% in size
Target sequence (P08659 whole entry, looked up): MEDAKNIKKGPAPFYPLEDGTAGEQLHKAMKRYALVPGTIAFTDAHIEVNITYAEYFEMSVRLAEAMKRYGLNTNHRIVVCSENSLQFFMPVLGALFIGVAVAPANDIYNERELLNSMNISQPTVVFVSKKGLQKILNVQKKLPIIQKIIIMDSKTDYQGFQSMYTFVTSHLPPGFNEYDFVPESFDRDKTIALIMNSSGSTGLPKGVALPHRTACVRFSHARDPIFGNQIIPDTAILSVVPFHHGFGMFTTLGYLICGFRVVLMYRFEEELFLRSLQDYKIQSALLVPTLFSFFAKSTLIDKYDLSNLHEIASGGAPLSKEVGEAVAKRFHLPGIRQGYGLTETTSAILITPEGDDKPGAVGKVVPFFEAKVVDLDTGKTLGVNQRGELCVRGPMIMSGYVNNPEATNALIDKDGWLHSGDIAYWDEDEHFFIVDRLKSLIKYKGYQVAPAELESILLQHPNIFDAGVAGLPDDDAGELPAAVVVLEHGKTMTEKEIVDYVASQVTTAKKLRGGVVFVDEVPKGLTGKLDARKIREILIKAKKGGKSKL
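Biochemical qHTS of compounds, final roughly 60 µM downward over six points, against 10 nM purified firefly luciferase using Km concentrations of substrates (10 uM D-luciferin, 10 uM ATP) in Tris acetate pH 7.5 buffer; luminescence output.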
SMN2 splice enh: SMN2 splice variant enhancement; HEK293 SMN2-luciferase splicing reporter, luminescence, 30-36 h; Potency, µM (series often up to 46.1 µM), actives largely listed as activators; hit rate 2.8% among 210,000; AID 1458; note: nearly all actives have a fitted effect of over 55% in size
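qHTS luciferase splicing reporter: luminescence rises when SMN2 exon 7 is included in transfected HEK293 cells. Compound exposure lasted 30-36 h at 37C, with 4.5 mM final sodium butyrate as control, followed by a ONE-Glo read.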
Luc counter: blocks Kinase-Glo luciferase, a counter-screen artifact; Kinase-Glo luciferase, ATP luminescence, 8 min; Potency, µM (top dose mostly 38.3 µM), most hits filed as inhibitors; hit rate 0.28% among 200,000; Q27757; note: nearly all actives have a fitted effect of over 60% in size
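Inhibition of Kinase-Glo luciferase light generation was assessed at 10 uM ATP in pH 7.2 imidazole buffer, with luminescence measured after eight minutes at ambient temperature.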
Rab9 promoter act: activators of Rab9 promoter. Huh7 Rab9 promoter-luciferase reporter, luminescence, 24 h. Potency, µM (titrated, usually from 9.22 µM), usual class: activators. hit rate 2.8% among 320,000. AID 485297; note: nearly all actives have a fitted effect of over 60% in size
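Cell-based reporter: Huh7 stable for Rab9 promoter-driven luciferase, plated in reduced-serum medium with 10% FBS at 1500 cells/well, compound-treated 24 h at 37 °C, luminescence read after 10 min reagent.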
ELG1 genotox: induces genotoxicity in HEK293T cells with luciferase-tagged ELG1 | HEK293T ELG1-luciferase reporter, luminescence, 16 h | Potency, µM (series often up to 46 µM), most hits filed as activators | hit rate 1.3% among 330,000 | AID 504466; note: nearly all actives have a fitted effect of over 60% in size
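DMSO vehicle served as control against compound-treated ELG1-luciferase HEK293T cells; exposure lasted 16 hr at 37 °C and 5% CO2, followed by ONE-Glo luminescence detection after 30 min.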
NPC1 promoter act: activators of NPC1 promoter; Huh7 NPC1 promoter luciferase reporter, 24 h; Potency, µM (top dose mostly 9.22 µM), actives largely listed as activators; hit rate 2.4% among 320,000; AID 485313; note: nearly all actives have a fitted effect of over 60% in size
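Luminescence from an NPC1 promoter-driven luciferase reporter in stably transfected Huh7 cells was measured after 24 h compound treatment at 37 °C, followed by 10 min ambient incubation with luciferase detection reagent.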
A number is an active result; – = inactive; ? = inconclusive; · = no result given; ! = a repeat was not active; [ ] = another dose, or the depositor's remark. This is a sample that favours compounds with a hit; in the whole collection about 7.4% have one here. Calls come from the whole dose curve; as a rule, active = well fitted curve in the direction sought with a large enough effect; inconclusive = small, poorly fitted or top-dose-only effect, or another doubt; inactive = no such curve, though single readings can be large; an effect the other way counts as inactive or inconclusive.

SMILES	FLuc counter	SMN2 splice enh	Luc counter	Rab9 promoter act	ELG1 genotox	NPC1 promoter act
O=[N+]([O-])c1cc2c(cc1/C=N/Nc1nc(Nc3ccccc3)nc(N3CCCCC3)n1)OCO2	2.1µM	–	–	–	–	–
COc1ccc(-c2ccc(-c3noc(-c4ccccc4OC)n3)c(OC)n2)cc1	–	–	–	–	–	–
Cc1ccc(C(=O)/C=C/c2ccc3c(c2)OCCO3)c(O)c1	1.07µM	·	·	3.55µM	?	?
Cc1ccc2cc(NC(=O)c3cccc(F)c3)ccc2n1	2.7µM	·	·	0.56µM	2.6µM	0.63µM
CC(=O)c1cccc(NC(=O)COc2ccccc2)c1	?	–	–	–	?	–
O=C(Cn1nc2ccccc2n1)N/N=C/c1cc(Cl)cc([N+](=O)[O-])c1O	?	–	–	–	–	–
O=C(/C=C/Nc1ccc(Br)cc1F)c1ccccc1	0.11µM	–	10µM	0.45µM	?	1.3µM
COc1ccccc1C1C(C(=O)c2cc3ccccc3o2)=C(O)C(=O)N1CCN1CCOCC1 (stereo not drawn)	13.5µM	–	–	–	–	–
Cc1ccc(NC(=O)Cn2c(=O)c3ccccc3n3nncc23)cc1	–	–	·	·	·	·
CCOc1ccc(N=CC2=C(O)CC(C)(C)CC2=O)cc1	24µM	–	–	–	?	–
CC(=O)c1ccc(Nc2ncnc3c2oc2ccccc23)cc1	?	1.6µM	–	?	2.1µM	1.4µM
Cc1cccc(OCCCC(=O)Nc2ccc(S(=O)(=O)Nc3onc(C)c3C)cc2)c1	–	–	–	–	–	–
Cc1ccc(-c2nc3cc(N)ccc3o2)c(C)c1	0.67µM	?	–	0.56µM	2.6µM	?
CCOc1ccc(NC(=O)c2ccc(NC(=O)c3ccc(CN4CCOCC4)cc3)cc2)cc1	–	·	·	–	?	–
C=Cc1ccc(Cn2c(=O)n(-c3ccc(C)cc3)c(=O)c3c2c2cc(OC)ccc2n3C)cc1	–	·	·	·	·	·
CNc1nnc(-c2cc3cc(Cl)ccc3oc2=O)s1	?	?	–	?	18.4µM	?
Fc1ccc(C2=NNC(=NCc3ccccc3)SC2)cc1F	?	?	–	?	–	?
O=C(CN1C=NS(=O)(=O)c2ccccc21)Nc1ccccc1F	–	·	·	·	·	·
Cc1cc(C(=O)COC(=O)C2COc3ccccc3O2)c(C)n1CC1CCCO1 (stereo not drawn)	4.8µM	–	–	–	–	–
N#Cc1ccc(C(=O)Nc2ccc3ccccc3c2)cc1	1.3µM	·	·	0.45µM	?	0.35µM
CCOC(=O)c1c(C)[nH]c(C(=O)COC(=O)CNC(=O)c2ccccc2Cl)c1C	11µM	·	–	?	?	–
O=C1C2C3C=CC(C4CC34)C2C(=O)N1c1ccc2c(c1)OCO2 (stereo not drawn)	21µM	–	–	–	–	–
Cc1ccc(-c2cc(-c3n[nH]c(=S)n3C)c3ccccc3n2)cc1	11µM	–	–	–	–	–
Cc1ccc(CCNC(=O)CCn2nc(-c3ccc(C)cc3)ccc2=O)cc1	–	·	·	·	·	·
COc1ccc(CNC(=O)COc2ccc(Br)c(C)c2)cc1	–	·	·	–	–	–
SMILES	FLuc counter	SMN2 splice enh	Luc counter	Rab9 promoter act	ELG1 genotox	NPC1 promoter act
O=[N+]([O-])c1ccc2c(N=Nc3ccc4ccccc4c3O)c(O)cc(S(=O)(=O)O)c2c1	·	–[9.22 µM]	–[7.66 µM]	·	·	·
O=C(Nc1cccnc1)c1ccc(-c2ccc(Cl)cc2)o1	6.01µM	–	–	?	–	?
COc1ccc(NC(=O)c2c(NCc3cccc(OC)c3)sc3c2CCCC3)cc1	–	·	·	·	·	·
O=C(O)c1ccc(CSc2nc3ccccc3o2)cc1	19µM	–	–	–	–	–
O=C(CCCc1nc2ccccc2s1)NC(c1ccccc1)c1ccccc1	–	–	–	–	–	–
COc1ccccc1NC(=O)COC(=O)c1cc2c(s1)CCC2	8.5µM	·	·	–	–	–
Oc1ccc(Cl)cc1-c1cc(-c2ccco2)[nH]n1	19µM	–	–	–	–	–
Cc1ccccc1NS(=O)(=O)c1nnc(NC(=O)c2ccc(Cl)cc2)s1	2.4µM!	·	·	–	–	–
N#CC1(NC(=O)COC(=O)CNC(=O)c2sc3ccccc3c2Cl)CCCCC1	?	·	·	–	–	–

Screens from PubChem.
